{"source": "PubChem BioAssay AID463173", "about": "(ICCB-Longwood Screening Facility, Harvard Medical School, 2010)", "note": "Out of some 52,000 compounds screened, about 4,300 (8.3%) were called active. The entries come from a sample that favours actives as a whole. Values without a mark were called inactive. Rule as the data show it: active = survival mostly below about 52% (no sharp cut-off); inactive = mostly above about 56%.", "data": [{"tested_on": "DeltatarO mutant", "experiment": "S. aureus survival, RN4220 and DeltatarO strains – OD600, teichoic acid synthesis inhibitors, primary screen (AID 463173)", "details": "S. aureus RN4220 wild type/DeltatarO growth, OD600, 18 h, hits give low values, screened at 18.75 µg/mL (by protocol)", "values": [{"smiles": "COc1ccc2nc3sc(C(=O)NCCc4ccc(Cl)cc4)cc3cc2c1", "survival": "103%"}, {"smiles": "COC(=O)c1ccc(NC(=O)N2CCN(c3nnc(C)c4c(C)n(-c5ccccc5)nc34)CC2)cc1", "survival": "65%"}, {"smiles": "O=C1CC(c2ccccc2)Cc2[nH]c(=O)c(-c3nc(-c4ccc(Cl)cc4)cs3)cc21", "note": "(stereo not given)", "survival": "72%"}, {"smiles": "COc1ccc(-c2cn3nc(N4CCCC(C(=O)Nc5cccc(Cl)c5C)C4)sc3n2)cc1", "note": "(stereo not given)", "survival": "82%"}, {"smiles": "Cc1ccccc1C(=O)Nc1c(C)nc2ccccn2c1=O", "survival": "37% (active)"}, {"smiles": "COc1cccc(C2c3c(-c4ccccc4O)n[nH]c3C(=O)N2Cc2cccnc2)c1", "note": "(stereo not given)", "survival": "84%"}, {"smiles": "CCN(CC)c1ccc2cc(-c3nc(-c4ccccc4F)no3)c(=O)oc2c1", "survival": "101%"}, {"smiles": "CCOc1ccc(/C=C/c2nc(C#N)c(N(C)C)o2)cc1", "survival": "102%"}, {"smiles": "CCn1ccc2cc(S(=O)(=O)N3CCCN(C(=O)Nc4ccc(C)c(F)c4)CC3)ccc21", "survival": "73%"}, {"smiles": "COc1ccc(NC(=O)CSc2c3c(nc4ccccc24)CCC3)c(OC)c1", "survival": "110%"}, {"smiles": "COc1cc(C2c3c(oc4ccccc4c3=O)C(=O)N2c2ccccn2)cc(OC)c1OC", "note": "(stereo not given)", "survival": "146%"}, {"smiles": "CCOc1ccc(-n2c(SCC(=O)N3CCCCC3)nc3c([nH]c4ccccc43)c2=O)cc1", "survival": "107%"}, {"smiles": "COc1ccc(S(=O)(=O)NCCc2nnc3ccc(SCC(=O)Nc4cc(C)cc(C)c4)nn23)cc1", "survival": "63% (active)"}, {"smiles": "Cc1cccc(N2CCN(C(=O)Nc3cn(CC(C)C)c(=O)c4ccccc34)CC2)c1C", "survival": "69%"}, {"smiles": "Cc1ccc(C)c(CNC(=O)CN2C(=O)CSc3ccc(S(=O)(=O)N(C)C)cc32)c1", "survival": "87%"}, {"smiles": "CCC1(CC)Cc2ccccc2-c2nc(NN)n(Cc3ccccc3)c(=O)c21", "survival": "48% (active)"}, {"smiles": "COc1ccc(OC)c(NC(=O)C2=C(C)C(=O)OC23CCCCCC3)c1", "survival": "131%"}, {"smiles": "Cc1nn(-c2cccc(Cl)c2)c2nc(-c3cccnc3)cc(C(F)(F)F)c12", "survival": "45%"}, {"smiles": "COc1cccc(OCc2nc3ccccc3n2CCOc2cccc(C)c2)c1", "survival": "44% (active)"}, {"smiles": "COc1ccc(C(=O)c2sc3nc(-c4ccc(F)cc4)ccc3c2N)cc1", "survival": "81%"}, {"smiles": "COc1ccc(-c2[nH]ncc2C(=O)NCc2cccc(Cl)c2)cc1", "survival": "62%"}, {"smiles": "CCNC(=O)c1cnc2sc(N3CCC(C)CC3)nn2c1=O", "survival": "74%"}, {"smiles": "CCc1ccc(-n2nc3cc(C)c(NC(=O)c4cc(Cl)ccc4OC)cc3n2)cc1", "survival": "86%"}, {"smiles": "COCCCNC(=O)c1ccc(CSc2nc3cccnc3n2Cc2ccc(OC)cc2)cc1", "survival": "107%"}, {"smiles": "CCS(=O)(=O)N1CCc2cc(C(=O)NCc3ccc(OC)cc3)ccc21", "survival": "89%"}, {"smiles": "Cc1ccc2c(c1)N(C(=O)N1CCC(C(=O)NC3CCCCCC3)CC1)CC(C)O2", "note": "(stereo not given)", "survival": "72%"}, {"smiles": "CCc1ccc(C(=O)c2cn(CC(=O)Nc3cccc(OC)c3)c3cc4c(cc3c2=O)OCO4)cc1", "survival": "72%"}, {"smiles": "O=C(NCCc1ccc(Cl)cc1)c1ccc2nc(CCc3ccccc3)oc2c1", "survival": "75%"}, {"smiles": "CC(C)c1ccc2oc(-c3cc(NC(=O)c4cccs4)ccc3Cl)nc2c1", "survival": "16% (active)"}, {"smiles": "COc1cc(-c2cc3n(C)c(C)c(CCC(=O)NC4CCC(C)CC4)c(=O)n3n2)cc(OC)c1OC", "note": "(stereo not given)", "survival": "101%"}, {"smiles": "CC(NC(=O)C(=O)Nc1c2c(nn1-c1ccccc1)CSC2)c1ccccc1", "note": "(stereo not given)", "survival": "61%"}, {"smiles": "CNC(=O)c1cc2c(n(-c3ccc(C)cc3)c1=O)CC(C)(C)CC2=O", "survival": "93%"}, {"smiles": "N#Cc1ccc(OC(=O)c2cc(-c3ccc4c(c3)OCCO4)on2)cc1", "survival": "117%"}, {"smiles": "COc1ccc(C(=O)Nc2ccc3nc(N4CCCCC4)cc(C)c3c2)c(OC)c1", "survival": "44% (active)"}, {"smiles": "COc1ccc(S(=O)(=O)n2nc(C)c(S(=O)(=O)N3CCCCCC3)c2C)cc1C", "survival": "81%"}, {"smiles": "COc1ccc(-c2nsc(NC(=O)COc3ccccc3OC)n2)cc1", "survival": "61%"}, {"smiles": "COc1ccc(OCc2ccc(-c3nc(C#N)c(N4CCC(C(N)=O)CC4)o3)o2)cc1", "survival": "72%"}, {"smiles": "Cc1ccc2cc(C(c3nnnn3C3CCCC3)N3CCCc4ccccc43)c(=O)[nH]c2c1", "note": "(stereo not given)", "survival": "97%"}, {"smiles": "COc1ccc(-c2cc(C(F)(F)F)n3nc(-c4ccc(Cl)cc4)cc3n2)cc1OC", "survival": "48%"}, {"smiles": "O=C1CCC(=O)N1c1ccccc1", "survival": "98%"}, {"smiles": "O=C1c2ccccc2C(=O)N1CCCn1nnc(-c2ccc(N3CCOCC3)cc2)n1", "survival": "74%"}, {"smiles": "CCc1ccccc1NC(=O)C(CC)Oc1ccccc1-c1nnc(-c2ccccc2)o1", "note": "(stereo not given)", "survival": "32% (active)"}, {"smiles": "COc1cccc(-n2c(-c3cccc(F)c3)nc3c(cnn3-c3ccc(C)cc3)c2=O)c1", "survival": "76%"}, {"smiles": "COc1ccc(N(C)C(=O)c2nn(-c3ccc(C)cc3)c(=O)n(C)c2=O)c(OC)c1", "survival": "82%"}, {"smiles": "COc1ccc(CCNC(=O)C(C)n2nc(C)c3sc4ccccc4c3c2=O)cc1OC", "note": "(stereo not given)", "survival": "110%"}, {"smiles": "COc1ccc(CN2CCN(Cc3cc(=O)oc4cc(C)ccc34)CC2)c(OC)c1OC", "survival": "101%"}, {"smiles": "Cn1c(=O)c2c(nc(NCc3ccccc3)n2Cc2ccccc2)n(C)c1=O", "survival": "38% (active)"}, {"smiles": "CCOc1ccc(NS(=O)(=O)c2ccc3c(c2)CCCN3C(=O)C2CCC2)cc1", "survival": "67%"}, {"smiles": "Cc1ccc2oc(=O)n(CCNC(=O)Nc3ccccc3Cl)c2c1", "survival": "72%"}, {"smiles": "CCc1cnc2c(c1SCC(=O)NCc1ccc(F)cc1)c(=O)n(C)c(=O)n2C", "survival": "119%"}, {"smiles": "CCNC(=O)c1ccc2nc(Cc3ccccc3)oc2c1", "survival": "101%"}, {"smiles": "CCOc1cc(-c2nc(-c3ccc(-c4ccccc4)nc3OCC)no2)cc(OCC)c1OCC", "survival": "53%"}, {"smiles": "COc1ccc(C2c3cccn3CCN2S(=O)(=O)c2ccc([N+](=O)[O-])cc2)cc1", "note": "(stereo not given)", "survival": "69%"}, {"smiles": "N#CC(C#N)=C1c2ccccc2-c2c1nc1ccccc1[n+]2[O-]", "survival": "78%"}, {"smiles": "O=C(NCc1ccc(F)cc1)c1ccc(NC(=O)N2CC3CCCN3c3ccccc32)cc1", "note": "(stereo not given)", "survival": "113%"}, {"smiles": "CCN(c1ccc(Cl)cc1)S(=O)(=O)c1nnc(NC(=O)c2ccccc2C)s1", "survival": "8% (active)"}, {"smiles": "CC(=O)c1ccc(N2CCN(C(=O)C3CCN(S(=O)(=O)c4cccc5nonc45)CC3)CC2)cc1", "survival": "79%"}, {"smiles": "CCC(CC)C(=O)N1c2ccccc2C(C)(c2ccccc2)CC1(C)C", "note": "(stereo not given)", "survival": "-5% (active)"}, {"smiles": "CCCCN(C)CCNC(=O)c1cc2c(=O)n(C)c3ccccc3c2n1C", "survival": "90%"}, {"smiles": "CCOc1ccc(-c2nonc2NC(=O)c2oc3cc(C)c(C)cc3c2C)cc1OCC", "survival": "43% (active)"}, {"smiles": "CN1CCSc2ccc(C(=O)NCc3ccccc3F)cc21", "survival": "134%"}, {"smiles": "O=C(CSCn1nnc2c(=O)[nH]c(Cc3ccc(F)cc3)nc21)Nc1ccccc1", "survival": "52%"}, {"smiles": "CCN(C(=O)c1cnc(N2CCOCC2)c2ccccc12)c1cc(C)ccc1C", "survival": "94%"}, {"smiles": "O=C1CCN(Cc2ccccc2)C(=S)N1", "survival": "49% (active)"}, {"smiles": "Cn1c(CNc2nc(-c3ccccc3)cs2)nnc1SCC(=O)c1ccccc1", "survival": "51% (active)"}]}]}
